Here are results for 10 compounds from ChEMBL document CHEMBL1961873, “Compounds: GSK PKIS; Assays: Nanosyn kinase panel” (2012).

Experiment [1] addresses T1, Ephrin type-B receptor 2 (Homo sapiens) (UniProt P29323).
T1 sequence (whole entry): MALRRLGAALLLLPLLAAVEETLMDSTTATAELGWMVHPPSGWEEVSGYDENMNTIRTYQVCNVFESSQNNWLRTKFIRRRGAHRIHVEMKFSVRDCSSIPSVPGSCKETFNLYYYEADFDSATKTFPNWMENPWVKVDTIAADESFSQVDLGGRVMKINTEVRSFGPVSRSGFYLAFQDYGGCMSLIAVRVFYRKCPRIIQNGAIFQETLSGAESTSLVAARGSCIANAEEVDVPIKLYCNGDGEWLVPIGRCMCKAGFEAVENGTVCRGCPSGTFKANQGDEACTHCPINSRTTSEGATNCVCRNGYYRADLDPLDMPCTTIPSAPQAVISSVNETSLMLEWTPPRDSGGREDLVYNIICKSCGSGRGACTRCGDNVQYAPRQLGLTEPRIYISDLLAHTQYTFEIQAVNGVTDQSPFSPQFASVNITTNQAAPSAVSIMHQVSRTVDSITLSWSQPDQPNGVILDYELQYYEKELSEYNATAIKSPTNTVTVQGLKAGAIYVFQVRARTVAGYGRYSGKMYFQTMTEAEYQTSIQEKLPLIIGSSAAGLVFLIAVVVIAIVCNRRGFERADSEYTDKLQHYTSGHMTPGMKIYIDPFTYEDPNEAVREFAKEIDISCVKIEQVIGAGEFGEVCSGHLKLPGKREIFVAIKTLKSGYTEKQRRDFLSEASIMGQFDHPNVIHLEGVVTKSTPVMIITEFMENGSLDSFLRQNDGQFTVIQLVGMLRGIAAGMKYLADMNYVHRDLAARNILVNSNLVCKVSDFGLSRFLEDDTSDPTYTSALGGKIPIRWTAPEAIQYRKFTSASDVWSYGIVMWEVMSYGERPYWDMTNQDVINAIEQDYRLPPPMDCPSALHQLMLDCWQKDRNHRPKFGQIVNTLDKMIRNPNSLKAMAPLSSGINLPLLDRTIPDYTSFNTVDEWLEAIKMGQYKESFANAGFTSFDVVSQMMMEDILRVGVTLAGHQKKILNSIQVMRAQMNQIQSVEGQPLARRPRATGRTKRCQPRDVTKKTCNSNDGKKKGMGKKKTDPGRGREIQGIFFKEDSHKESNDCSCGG
Conditions: at 1 µM.

For experiment [2], the target named is T2, Ephrin type-B receptor 3 (Homo sapiens) (UniProt P54753).
T2 sequence (whole entry): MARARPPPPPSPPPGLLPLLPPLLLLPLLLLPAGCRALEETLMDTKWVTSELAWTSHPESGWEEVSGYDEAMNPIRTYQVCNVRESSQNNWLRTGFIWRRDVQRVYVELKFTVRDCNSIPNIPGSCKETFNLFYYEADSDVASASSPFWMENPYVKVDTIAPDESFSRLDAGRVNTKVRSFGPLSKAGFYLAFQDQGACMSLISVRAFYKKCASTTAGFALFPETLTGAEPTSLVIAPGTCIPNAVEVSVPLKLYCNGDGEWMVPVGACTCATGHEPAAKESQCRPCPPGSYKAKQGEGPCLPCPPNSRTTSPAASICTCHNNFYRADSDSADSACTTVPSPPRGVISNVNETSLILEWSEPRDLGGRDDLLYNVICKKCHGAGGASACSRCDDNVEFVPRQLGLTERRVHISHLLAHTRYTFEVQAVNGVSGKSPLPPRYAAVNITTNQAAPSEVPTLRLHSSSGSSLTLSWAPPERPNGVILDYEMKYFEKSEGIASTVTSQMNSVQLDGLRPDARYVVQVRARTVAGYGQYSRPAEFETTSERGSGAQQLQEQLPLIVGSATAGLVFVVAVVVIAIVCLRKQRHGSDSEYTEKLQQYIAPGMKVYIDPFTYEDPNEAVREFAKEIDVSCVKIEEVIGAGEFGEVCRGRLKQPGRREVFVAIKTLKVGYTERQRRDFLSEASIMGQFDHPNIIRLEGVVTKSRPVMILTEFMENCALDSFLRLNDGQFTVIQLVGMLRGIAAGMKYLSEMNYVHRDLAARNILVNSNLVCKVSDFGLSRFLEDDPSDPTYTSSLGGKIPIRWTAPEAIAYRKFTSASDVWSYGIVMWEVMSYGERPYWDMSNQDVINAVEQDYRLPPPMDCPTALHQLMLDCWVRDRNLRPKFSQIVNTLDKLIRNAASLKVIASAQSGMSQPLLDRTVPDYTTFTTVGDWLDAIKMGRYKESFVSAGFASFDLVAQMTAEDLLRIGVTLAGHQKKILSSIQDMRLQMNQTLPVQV
The following applies: at 0.1 µM.

The target of experiment [3] is T2, Ephrin type-B receptor 3 (Homo sapiens). Conditions: at 1 µM.
Experiment [4] addresses T3, Ephrin type-B receptor 4 (Homo sapiens) (UniProt P54760).
T3 sequence (whole entry): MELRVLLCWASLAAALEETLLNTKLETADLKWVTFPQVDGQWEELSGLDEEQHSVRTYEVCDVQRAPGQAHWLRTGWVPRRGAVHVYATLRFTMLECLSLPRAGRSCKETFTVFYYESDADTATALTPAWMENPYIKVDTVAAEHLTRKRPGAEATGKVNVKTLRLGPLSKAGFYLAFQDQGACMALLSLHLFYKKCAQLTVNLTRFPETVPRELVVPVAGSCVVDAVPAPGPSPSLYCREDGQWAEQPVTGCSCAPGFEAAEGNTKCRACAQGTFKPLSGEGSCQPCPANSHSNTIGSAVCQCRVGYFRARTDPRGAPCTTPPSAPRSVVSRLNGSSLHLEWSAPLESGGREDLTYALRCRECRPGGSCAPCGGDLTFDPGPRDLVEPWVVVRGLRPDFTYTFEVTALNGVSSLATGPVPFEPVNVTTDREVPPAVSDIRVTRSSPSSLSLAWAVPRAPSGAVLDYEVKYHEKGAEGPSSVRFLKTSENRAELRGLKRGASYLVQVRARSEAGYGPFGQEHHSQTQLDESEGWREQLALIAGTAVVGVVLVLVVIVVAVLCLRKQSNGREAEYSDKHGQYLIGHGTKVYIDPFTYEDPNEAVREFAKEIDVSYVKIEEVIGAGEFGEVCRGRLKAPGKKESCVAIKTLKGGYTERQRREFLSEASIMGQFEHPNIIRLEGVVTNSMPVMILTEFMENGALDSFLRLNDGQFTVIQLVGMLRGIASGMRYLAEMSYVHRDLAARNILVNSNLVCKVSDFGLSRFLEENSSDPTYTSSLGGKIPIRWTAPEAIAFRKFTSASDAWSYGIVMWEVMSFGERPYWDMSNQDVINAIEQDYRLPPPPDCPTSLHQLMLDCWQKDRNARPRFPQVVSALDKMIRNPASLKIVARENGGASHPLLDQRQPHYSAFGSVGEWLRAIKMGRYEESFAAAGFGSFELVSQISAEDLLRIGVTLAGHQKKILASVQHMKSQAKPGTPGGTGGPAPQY
Conditions: at 0.1 µM.

For experiment [5], the target named is T3, Ephrin type-B receptor 4 (Homo sapiens). The following applies: at 1 µM.
For experiment [6], the target named is Receptor tyrosine-protein kinase erbB-2 (Homo sapiens) (UniProt P04626). Conditions: at 0.1 µM.
For experiment [7] the target is unchanged. The following applies: at 1 µM.
The target of experiment [8] is Receptor tyrosine-protein kinase erbB-4 (Homo sapiens) (UniProt Q15303). The following applies: at 0.1 µM.
Experiment [9] shares this target. Conditions: at 1 µM.
Experiment [10] addresses Tyrosine-protein kinase Fer (Homo sapiens) (UniProt P16591). The following applies: at 0.1 µM.

Sequence of Receptor tyrosine-protein kinase erbB-4 (Homo sapiens) (Q15303 whole entry): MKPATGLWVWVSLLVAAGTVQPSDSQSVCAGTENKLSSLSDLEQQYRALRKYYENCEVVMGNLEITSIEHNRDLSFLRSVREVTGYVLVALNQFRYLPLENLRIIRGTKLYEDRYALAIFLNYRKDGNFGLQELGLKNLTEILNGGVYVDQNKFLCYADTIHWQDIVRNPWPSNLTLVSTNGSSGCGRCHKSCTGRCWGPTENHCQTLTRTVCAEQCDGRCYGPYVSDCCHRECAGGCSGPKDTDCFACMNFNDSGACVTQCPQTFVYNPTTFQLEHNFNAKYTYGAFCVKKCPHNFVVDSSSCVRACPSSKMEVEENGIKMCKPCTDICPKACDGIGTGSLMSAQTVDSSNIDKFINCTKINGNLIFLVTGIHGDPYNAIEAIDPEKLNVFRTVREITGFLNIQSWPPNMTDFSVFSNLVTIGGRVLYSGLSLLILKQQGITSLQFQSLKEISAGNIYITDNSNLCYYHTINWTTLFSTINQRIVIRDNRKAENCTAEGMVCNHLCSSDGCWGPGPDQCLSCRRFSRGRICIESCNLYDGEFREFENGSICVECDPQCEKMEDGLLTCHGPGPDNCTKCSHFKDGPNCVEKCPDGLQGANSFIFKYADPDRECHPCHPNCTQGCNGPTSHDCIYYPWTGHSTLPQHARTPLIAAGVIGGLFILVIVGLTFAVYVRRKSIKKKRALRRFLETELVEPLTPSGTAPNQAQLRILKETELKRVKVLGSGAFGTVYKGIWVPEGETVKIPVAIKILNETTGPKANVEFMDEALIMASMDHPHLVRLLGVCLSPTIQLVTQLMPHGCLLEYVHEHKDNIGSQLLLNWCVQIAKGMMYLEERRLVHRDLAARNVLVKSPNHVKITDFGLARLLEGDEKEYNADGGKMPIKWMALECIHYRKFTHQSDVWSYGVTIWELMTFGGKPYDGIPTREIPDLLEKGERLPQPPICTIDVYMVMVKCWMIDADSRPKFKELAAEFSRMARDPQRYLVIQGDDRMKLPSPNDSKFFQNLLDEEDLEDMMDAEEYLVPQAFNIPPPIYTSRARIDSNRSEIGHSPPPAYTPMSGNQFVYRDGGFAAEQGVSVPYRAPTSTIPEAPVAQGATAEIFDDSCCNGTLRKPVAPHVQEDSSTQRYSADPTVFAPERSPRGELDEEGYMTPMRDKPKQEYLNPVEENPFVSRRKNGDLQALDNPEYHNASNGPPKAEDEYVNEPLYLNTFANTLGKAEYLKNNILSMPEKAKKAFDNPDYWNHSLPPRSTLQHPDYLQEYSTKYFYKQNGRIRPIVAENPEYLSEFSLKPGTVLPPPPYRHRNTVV
Sequence of Receptor tyrosine-protein kinase erbB-2 (Homo sapiens) (P04626 whole entry): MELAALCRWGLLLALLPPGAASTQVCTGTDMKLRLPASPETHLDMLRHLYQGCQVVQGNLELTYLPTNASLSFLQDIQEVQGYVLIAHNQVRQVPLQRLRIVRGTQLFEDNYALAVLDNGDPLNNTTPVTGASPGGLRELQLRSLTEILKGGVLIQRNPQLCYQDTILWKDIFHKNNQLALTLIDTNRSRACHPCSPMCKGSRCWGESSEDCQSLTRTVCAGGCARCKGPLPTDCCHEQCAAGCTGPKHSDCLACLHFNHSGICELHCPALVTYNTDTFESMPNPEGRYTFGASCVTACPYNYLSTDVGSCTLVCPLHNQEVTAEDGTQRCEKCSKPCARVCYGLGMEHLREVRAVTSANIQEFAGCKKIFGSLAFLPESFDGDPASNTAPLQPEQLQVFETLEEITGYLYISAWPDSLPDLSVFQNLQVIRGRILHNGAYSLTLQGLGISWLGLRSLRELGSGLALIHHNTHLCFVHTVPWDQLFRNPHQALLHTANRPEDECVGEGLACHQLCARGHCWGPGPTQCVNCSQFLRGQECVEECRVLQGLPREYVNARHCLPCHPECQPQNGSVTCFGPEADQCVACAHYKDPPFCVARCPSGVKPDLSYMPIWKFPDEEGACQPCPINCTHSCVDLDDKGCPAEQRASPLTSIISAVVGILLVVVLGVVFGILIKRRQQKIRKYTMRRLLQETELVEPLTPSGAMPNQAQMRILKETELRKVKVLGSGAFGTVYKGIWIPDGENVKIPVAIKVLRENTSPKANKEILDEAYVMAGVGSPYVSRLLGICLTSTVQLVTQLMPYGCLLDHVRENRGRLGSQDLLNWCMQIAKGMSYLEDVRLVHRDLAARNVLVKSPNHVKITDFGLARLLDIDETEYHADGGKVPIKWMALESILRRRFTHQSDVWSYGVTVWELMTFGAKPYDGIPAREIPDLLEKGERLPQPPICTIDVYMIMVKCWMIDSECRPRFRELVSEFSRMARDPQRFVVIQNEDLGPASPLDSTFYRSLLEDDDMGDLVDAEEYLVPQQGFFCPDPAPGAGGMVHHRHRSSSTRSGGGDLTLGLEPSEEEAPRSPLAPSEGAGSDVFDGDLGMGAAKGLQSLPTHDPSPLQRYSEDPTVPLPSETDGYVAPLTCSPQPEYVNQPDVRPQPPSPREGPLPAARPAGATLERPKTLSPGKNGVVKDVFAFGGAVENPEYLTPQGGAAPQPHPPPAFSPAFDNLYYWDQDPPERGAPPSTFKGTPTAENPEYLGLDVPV
Sequence of Tyrosine-protein kinase Fer (Homo sapiens) (P16591 whole entry, looked up): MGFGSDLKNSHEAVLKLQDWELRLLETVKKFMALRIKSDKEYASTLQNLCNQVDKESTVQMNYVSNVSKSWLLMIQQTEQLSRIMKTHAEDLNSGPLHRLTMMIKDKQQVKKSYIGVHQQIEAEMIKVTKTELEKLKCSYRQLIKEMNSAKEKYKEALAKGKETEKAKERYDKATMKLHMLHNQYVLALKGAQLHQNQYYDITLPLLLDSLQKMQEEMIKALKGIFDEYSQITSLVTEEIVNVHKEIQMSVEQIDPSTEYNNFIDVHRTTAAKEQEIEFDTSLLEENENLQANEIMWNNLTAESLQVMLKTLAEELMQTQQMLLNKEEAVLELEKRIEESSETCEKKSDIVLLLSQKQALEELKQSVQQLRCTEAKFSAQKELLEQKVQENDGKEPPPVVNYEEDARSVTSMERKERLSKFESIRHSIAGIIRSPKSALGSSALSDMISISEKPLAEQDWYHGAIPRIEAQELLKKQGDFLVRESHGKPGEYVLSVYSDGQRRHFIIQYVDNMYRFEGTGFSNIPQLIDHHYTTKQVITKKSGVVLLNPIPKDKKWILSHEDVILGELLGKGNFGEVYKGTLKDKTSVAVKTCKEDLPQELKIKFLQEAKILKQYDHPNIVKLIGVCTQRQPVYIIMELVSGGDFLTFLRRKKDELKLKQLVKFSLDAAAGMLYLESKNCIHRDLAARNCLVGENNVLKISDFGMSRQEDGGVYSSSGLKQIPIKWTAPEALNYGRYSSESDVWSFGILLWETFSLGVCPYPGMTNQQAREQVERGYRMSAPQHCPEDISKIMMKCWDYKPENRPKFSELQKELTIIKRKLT

The inhibition is the relative decrease from the control value, in per cent. Take `CS(=O)(=O)CCN(CC#N)Cc1ccc(-c2ccc3ncnc(Nc4ccc(OCc5cccc(F)c5)c(Cl)c4)c3c2)o1`: the inhibition is 4.79% in [1]; -1.45% in [2]; -0.8% in experiment [3]; -2.59% in [4]; -3.31% in [5]; 12.4% in [6]. In addition, the inhibition in experiment [7] is 66.7%; in [8], 33.6%; in [9] it was 73.8%; in experiment [10] it was -0.11%.

Regarding `CS(=O)(=O)CCNCc1ccc(-c2ccc3ncnc(Nc4ccc(OCc5cccc(F)c5)c(C(F)(F)F)c4)c3c2)o1`, the inhibition came to 4.49% in experiment [1]; 6.25% in experiment [2]; 3.96% in experiment [3]; 2.87% in experiment [4]; 0.47% in [5]; 3.41% in experiment [6]. Further, the inhibition in [7] amounted to 7.46%; in experiment [8] it was 8.49%; in experiment [9], 16.9%; in experiment [10] it was 4.27%.

On to `CCn1c(-c2nonc2N)nc2c(C#CC(C)(C)O)nc(OC[C@@H](N)c3ccccc3)cc21`, for which the inhibition in experiment [1] was 12.1%; in experiment [2], 0.34%; in experiment [3], -0.22%; in experiment [4] it was -2.4%; in experiment [5], 1.73%; in experiment [6] it was -1.67%. The values for the inhibition in experiment [7], in experiment [8] and in [9] were -0.37%, -4.79% and -4.06%, respectively.

Regarding `COc1cc2c(cc1Nc1nc(N3CCc4ccccc43)c3cc[nH]c3n1)N(C(=O)CN(C)C)CC2`, the inhibition was determined as 9.31% in experiment [1]; 2.82% in experiment [2]; 0.49% in [3]; 1% in [4]; 0.73% in experiment [5]; 1.22% in experiment [6]. Moreover, the inhibition in experiment [7] is -0.36%; in experiment [8], 6.72%; in [9], 6.14%; in experiment [10] it was 66.2%.

On to `CCCN1CCC=C(c2ccc(Nc3nc(Nc4ccccc4C(N)=O)c4cc[nH]c4n3)c(C)c2)C1`, for which the inhibition in [1] stood at 8.88%; in experiment [2] it was 1.76%; in experiment [3], 2.4%; in [4] it was 2.74%; in experiment [5] it was 3.5%; in experiment [6], 2.98%. For the same compound, the inhibition in experiment [7] came to 3.15%; in experiment [8], 7.5%; in [9] it was 27.7%; in [10], 12.8%.

Consider `[O-][S+]1CCN(Cc2ccc(-c3ccc4ncnc(Nc5ccc(OCc6ccccc6)c(F)c5)c4c3)o2)CC1`, for which the inhibition in experiment [1] is -0.23%; in experiment [2], 3.15%; in [3] it was 1.61%; in experiment [4] it was 0.35%; in experiment [5] it was 2.22%; in experiment [6] it was 20.4%. The inhibition was 75.1% in experiment [7], 68.7% in [8], 88.7% in [9] and 3.77% in experiment [10].

For `O=C1NC(=O)C(c2ccccc2Cl)=C1Nc1cccc(O)c1`, the inhibition was 7.6% in [1]; 4.32% in experiment [2]; 1.16% in experiment [3]; 1.29% in [4]; 3.19% in [5]; 0.64% in experiment [6]. The inhibition in [7] was -0.2%; in experiment [8], 8.95%; in experiment [9], 8.95%; in experiment [10], 4.57%.

Regarding `CCn1c(-c2nonc2N)nc2cnc(Oc3cccc(NC(=O)c4ccc(OCCN5CCOCC5)cc4)c3)cc21`, the inhibition in experiment [1] was found to be 6.97%; in experiment [2], 6.88%; in experiment [3], 5.06%; in experiment [4] it was 3.21%; in experiment [5], 3.05%; in [6], 4.69%. Also, the inhibition in [7] was 2%; in experiment [8], 5.15%; in experiment [9], 10.4%; in [10] it was 3.9%.

For the compound `COc1ccc(-c2ccncc2)cc1C(N)=O`, the inhibition in experiment [1] turned out to be 8.22%; in experiment [2] it was 3.97%; in [3] it was 3.63%; in experiment [4], 1%; in [5], 2.03%; in [6] it was 1.06%. Besides, the inhibition in [7] is 2.95%; in [8], 6.21%; in [9] it was 12.3%; in experiment [10] it was 4.03%.

`CN1CCC(C(=O)Nc2n[nH]c3nnc(-c4ccccc4)cc23)CC1`: the inhibition in [1] came out at 3.41%; in [2], 6.23%; in experiment [3], 4.08%; in experiment [4], 2.18%; in [5], 1.12%; in experiment [6], 5.08%. Also, the inhibition is 14.2% in experiment [7], 17.7% in [8], 24.2% in experiment [9] and 3.91% in [10].
